The supplement of paper PMC10981050
Values joined by “and” are separate entries in the source; they are usually repeats but may differ in a detail not shown here. Equal values may be shown once. Where a name gives a salt, the structure may show the parent alone.

Columns and labels:
Experiment in all cases: cell viability relative to vehicle control; higher = less cytotoxic
Details in all cases: 10 µM
K562 = tested on: K562
Procedure, shortened: (§1)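 After removal of identity-inconsistent compounds, the Selleck bioactive, kinase and epigenetic probe libraries were screened on CRISPR-edited mutant clones and isogenic wild-type clones of four leukaemia lines. Plates were 384-well, each well holding 2000 cells in 50 µL medium and receiving a single 10 µM acoustically dispensed dose. CellTiter-Glo luminescence was read 48 h later, after the supernatant was taken off. Genedata Screener was used to express viability as percent of the on-plate vehicle control.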

MARIMO = tested on: MARIMO
Procedure, shortened: as §1

MOLM14 = tested on: MOLM14
Procedure, shortened: as §1

OCI-AML2 = tested on: OCI-AML2
Procedure, shortened: as §1

| SMILES | cell viability (K562; SRSF2 genotype: SRSF2 P95H/wt) | cell viability (K562; SRSF2 genotype: SRSF2 wt/wt) [%] | cell viability (MARIMO; SRSF2 genotype: SRSF2 P95H/wt) [%] | cell viability (MARIMO; SRSF2 genotype: SRSF2 wt/wt) [%] | cell viability (MOLM14; SRSF2 genotype: SRSF2 P95H/wt) [%] | cell viability (MOLM14; SRSF2 genotype: SRSF2 wt/wt) [%] | cell viability (OCI-AML2; SRSF2 genotype: P95H/wt) [%] | cell viability (OCI-AML2; SRSF2 genotype: wt/wt) [%] |
| --- | --- | --- | --- | --- | --- | --- | --- | --- |
| COc1cc2c(cc1OC)[C@@H]1Cc3ccc(OC)c(OC)c3CN1CC2 [Tetrahydropalmatine hydrochloride] | 89.6% and 96.5% | 95.6 | 91.4 | 93.7 | 93.4 | 101 | 103 | 83.9 |
| CCOc1cc(N)c(Cl)cc1C(=O)NCC1CN(Cc2ccc(F)cc2)CCO1 (stereo unspecified) [Mosapride citrate] | 82.7% and 81.9% | 80 | 74.1 | 89.5 | 103 | 93.2 | 81.5 | 82.3 |
| O=S(=O)(O)c1cc(O)ccc1O [Calcium Dobesilate] | 104% and 94.7% | 103 | 103 | 110 | 98.4 | 103 | 104 | 103 |
| CC(=O)Nc1ccc(OC(=O)c2ccccc2OC(C)=O)cc1 [Benorylate] | 102% | 98.9 | 104 | 100 | 104 | 101 | 107 | 108 |
| CO[C@H]1CC[C@H](N2C(=O)CNc3ncc(-c4ccc(C(C)(C)O)nc4)nc32)CC1 | 27.9% and 28% | 29.7 | 36.3 | 32.3 | 28.1 | 24.1 | 26 | 29.6 |
| NS(=O)(=O)c1cc(Cl)c(Cl)c(S(N)(=O)=O)c1 [Dichlorphenamide (Diclofenamide)] | 108% and 97% | 95.9 | 91.9 | 102 | 105 | 99.6 | 93.4 | 103 |
| CN1CCC[C@@H]1CCO[C@](C)(c1ccccc1)c1ccc(Cl)cc1 [Clemastine Fumarate] | 83.6% and 82.3% | 81.6 | 74.2 | 77.3 | 71.3 | 78.4 | 81.7 | 78.8 |
| Cc1cc(N2CCOCC2)ccc1Nc1nc(NC2CCCCC2)c2[nH]cnc2n1 | 86.8% and 92.1% | 94.6 | 53 | 53.9 | 49.6 | 39 | 37.8 | 39.8 |
| CC1(C)CC[C@]2(C(=O)O)CC[C@]3(C)C(=CC[C@@H]4[C@@]5(C)CC[C@H](O)[C@@](C)(CO)[C@@H]5CC[C@]43C)[C@@H]2C1 [Hederagenin] | 103% and 102% | 97.1 | 98.4 | 112 | 106 | 105 | 120 | 107 |
| Cc1[nH]c(/C=C2\C(=O)Nc3ccccc32)c(C)c1CCC(=O)O [Orantinib (TSU-68, SU6668)] | 98.7% and 95.2% | 95.5 | 96.3 | 103 | 82 | 89.2 | 75.2 | 84.2 |
| O=C(c1ccc(F)c(F)c1Nc1ccc(I)cc1F)N1CC(O)([C@@H]2CCCCN2)C1 [Cobimetinib (GDC-0973, RG7420)] | 22.4% and 35.4% | 35.5 | 27.5 | 28.6 | 29.6 | 21.1 | 18.2 | 26.1 |
| O=c1cc(-c2ccccc2)oc2cc(O)cc(O)c12 [Chrysin] | 100% and 104% | 105 | 93 | 107 | 81.1 | 93.7 | 86.7 | 75.3 |
| COc1cc(O)c2c(=O)cc(-c3ccc(O)c(O)c3)oc2c1 [Hydroxygenkwanin] | 85.2% and 89.8% | 88.9 | 45.7 | 69.4 | 57.5 | 58.8 | 58.3 | 56.4 |
| CC(O)COCC1OC2OC3C(COCC(C)O)OC(OC4C(COCC(C)O)OC(OC5C(COCC(C)O)OC(OC6C(COCC(C)O)OC(OC7C(COCC(C)O)OC(OC8C(COCC(C)O)OC(OC1C(O)C2O)C(O)C8O)C(O)C7O)C(O)C6O)C(O)C5O)C(O)C4O)C(O)C3O (stereo unspecified) | 100% and 108% | 109 | 105 | 112 | 106 | 108 | 108 | 95.8 |
| CN(C)C(=S)NN=C(c1ccccn1)c1ccccn1 | 30% and 40.3% | 30.9 | 11.5 | 20.1 | 1.77 | 0.87 | 10.9 | 10.6 |
| Cc1cc(C)nc(SCC(=O)Nc2ncc(Cc3cccc4ccccc34)s2)n1 | 79.2% and 84.5% | 75.5 | 78.5 | 86.9 | 41.1 | 42.4 | 61.4 | 66.4 |
| C[C@H](C[C@H](O)[C@@H](O)C(C)(C)O)C1=C2C[C@H](O)[C@H]3[C@@]4(C)CCC(=O)C(C)(C)[C@@H]4CC[C@]3(C)[C@@]2(C)CC1 [Alisol A] | 85.4% and 85.1% | 89.8 | 86.9 | 79.1 | 98.4 | 96.2 | 84.9 | 83.5 |
| Clc1ccc(C(c2c[nH]c3ccccc23)c2c[nH]c3ccccc23)cc1 | 83% and 83.3% | 76.5 | 86.3 | 93.2 | 62.7 | 73 | 92 | 96.7 |
| CNCc1ccc(-c2[nH]c3cc(F)cc4c3c2CCNC4=O)cc1 | 94% and 103% | 97.8 | 84.7 | 86.7 | 50 | 29.4 | 44.2 | 55.8 |
| CC1=C(C(=O)OCCN(Cc2ccccc2)c2ccccc2)C(c2cccc([N+](=O)[O-])c2)C(P2(=O)OCC(C)(C)CO2)=C(C)N1 (stereo unspecified) [Efonidipine] | 78.8% and 87.3% | 83.7 | 95.5 | 98.4 | 82.2 | 95.7 | 104 | 82.3 |
| CN(C)CCN1C(=O)c2cccc3cc(N)cc(c23)C1=O [Amonafide] | 33.8% and 37.6% | 32.1 | 7.66 | 10.7 | 0.3 | 0.27 | 0.94 | 2.97 |

| SMILES | cell viability (K562; SRSF2 genotype: SRSF2 P95H/wt) | cell viability (K562; SRSF2 genotype: SRSF2 wt/wt) [%] | cell viability (MARIMO; SRSF2 genotype: SRSF2 P95H/wt) [%] | cell viability (MARIMO; SRSF2 genotype: SRSF2 wt/wt) [%] | cell viability (MOLM14; SRSF2 genotype: SRSF2 P95H/wt) [%] | cell viability (MOLM14; SRSF2 genotype: SRSF2 wt/wt) [%] | cell viability (OCI-AML2; SRSF2 genotype: P95H/wt) [%] | cell viability (OCI-AML2; SRSF2 genotype: wt/wt) [%] |
| --- | --- | --- | --- | --- | --- | --- | --- | --- |
| S=C(NCc1ccc2c(c1)OCO2)N1CCN(c2ncnc3c2oc2ccccc23)CC1 [Amuvatinib (MP-470)] | 62.3% and 74.9% | 64.2 | 50.3 | 41.5 | 68.2 | 76.4 | 28 | 42.5 |
| CCOC(=O)c1c(CSc2ccccc2)n(C)c2cc(Br)c(O)c(CN(C)C)c12 [Arbidol HCl] | 50.6% and 70.1% | 61.6 | 48 | 54.8 | 47.8 | 32.9 | 53.5 | 43.8 |
| CO/N=C(\C(=O)N[C@@H]1C(=O)N2C(C(=O)O)=C(CSC(=O)c3ccco3)CS[C@H]12)c1csc(N)n1 [Ceftiofur hydrochloride] | 98.4% and 82.1% | 83.7 | 89.1 | 93.9 | 91.5 | 93.5 | 93.4 | 95.4 |
| Cc1cc(C)nc(NC(=S)N2CCN(Cc3ccc(C(F)(F)F)cc3)CC2)c1 | 71.2% and 80.6% | 73.2 | 67.4 | 64.5 | 77.3 | 86.6 | 37.8 | 54 |
| CCN(CC)CCOC(=O)c1ccc(N)cc1 [Procaine] | 100% and 99% | 102 | 99.6 | 108 | 107 | 105 | 104 | 101 |
| Cc1ccc(S(=O)(=O)C=CC#N)cc1 | 1.6% and 0.48% | 0.6 | 0.37 | 0.39 | 0.28 | 0.27 | 0.28 | 0.35 |
| O=C(/C=C/c1ccc(O)c(O)c1)c1ccc(O)cc1O [Butein] | 62% and 61% | 76.8 | 52.6 | 64.7 | 52.4 | 47.8 | 84.1 | 77.8 |
| Cc1cc(Nc2ccc(NC(=O)c3ccc(Nc4ccnc5ccccc45)cc3)cc2)nc(N)n1 | 1.14% and 0.97% | 2.69 | 0.48 | 0.36 | 0.33 | 0.25 | 0.22 | 0.27 |
| Nc1nc(Cl)nc2c1ncn2[C@@H]1O[C@H](CO)[C@@H](O)[C@@H]1F [Clofarabine] | 96.7% and 113% | 105 | 11.5 | 8.77 | 2.95 | 0.83 | 5.47 | 4.64 |
| Nc1nccc(Oc2ccc(NC(=O)c3c[nH]cc(-c4ccc(F)cc4)c3=O)cc2F)c1Cl | 76.3% and 90.6% | 80.8 | 96.2 | 110 | 19.9 | 14.8 | 41.8 | 43.6 |
| C=CCc1ccc(OC(C)=O)c(OC)c1 [Eugenyl acetate] | 85.8% and 88% | 86 | 89.7 | 90.4 | 93.2 | 90.1 | 91.1 | 91.6 |
| COc1cc(/C=C/C(=O)CC(=O)/C=C/c2ccc(O)c(OC)c2)ccc1O [Curcumin] | 90.9% and 87% | 91.9 | 87.3 | 75.7 | 47.8 | 59.1 | 60.6 | 69.3 |
| CNC(=O)c1ccc(N2C(=S)N(c3cnc(C#N)c(C(F)(F)F)c3)C(=O)C23CCC3)cc1F | 98.6% and 98.8% | 103 | 104 | 110 | 98.4 | 109 | 96.2 | 88.1 |
| COc1ccc(C(C)=O)c(O)c1 [Paeonol (Peonol)] | 103% and 101% | 99.5 | 104 | 97.9 | 102 | 102 | 98.3 | 91.5 |
| NC(=O)[C@@H](CCC(F)(F)F)N(Cc1ccc(-c2ncon2)cc1F)S(=O)(=O)c1ccc(Cl)cc1 | 92.5% and 98.1% | 93.9 | 84.8 | 96.6 | 88.2 | 97.9 | 106 | 104 |
| C[C@H]1CNCCCN1S(=O)(=O)c1cccc2cncc(F)c12 [Ripasudil (K-115)] | 104% and 103% | 108 | 101 | 106 | 74.7 | 101 | 76.7 | 82.9 |
| NC(=O)NO [Hydroxyurea (Cytodrox)] | 102% and 106% | 103 | 97.5 | 105 | 109 | 108 | 108 | 108 |
| O=C(/C=C/c1ccc(O)cc1)C1=C(O)[C@](O)([C@@H]2O[C@H](CO)[C@@H](O)[C@H](O)[C@H]2O)C(O)=C(/C=C2/C(=O)C(C(=O)/C=C/c3ccc(O)cc3)=C(O)[C@@](O)([C@@H]3O[C@H](CO)[C@@H](O)[C@H](O)[C@H]3O)C2=O)C1=O [Safflower Yellow] | 97.2% and 89.1% | 90.4 | 91.5 | 98.8 | 90.4 | 94.9 | 97.7 | 90.5 |
| NC(=O)c1cnc(N[C@@H]2CCCC[C@@H]2N)nc1Nc1cccc(-n2nccn2)c1 | 16.9% and 18.1% | 15.9 | 16 | 12.6 | 2.43 | 1.83 | 0.51 | 3.84 |
| CCC(C)n1ncn(-c2ccc(N3CCN(c4ccc(OCC5COC(Cn6cncn6)(c6ccc(Cl)cc6Cl)O5)cc4)CC3)cc2)c1=O (stereo unspecified) [Itraconazole (Sporanox)] | 76.7% and 94.4% | 83.1 | 49.6 | 55 | 71.1 | 96.7 | 50.8 | 55.4 |
| Cc1cc(=O)c2c(O)c3c(cc2o1)OC(C)(C)[C@@H](O[C@@H]1O[C@H](CO)[C@@H](O)[C@H](O)[C@H]1O)C3 [Sec-O-Glucosylhamaudol] | 105% and 101% | 114 | 106 | 98.7 | 109 | 101 | 94 | 91.3 |
